Assay results: PMC7826789 (International Journal of Molecular Sciences, 2021)

Tested on: AXL
Conditions: Compound Concentration (nM):1000
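Further: KINOMEscan scanMAX binding as percent activity remaining versus control; lower means stronger binding.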

SMILES | Percent Control [%]
COc1ccccc1-c1cc(/C=C2\C(=O)Nc3ncc(Br)cc32)cc(Br)c1O [GW442130X] | 92
NS(=O)(=O)c1ccc(N/N=C2\C(=O)Nc3ccc(C(=O)NCc4ccncc4)cc32)cc1 [GW300657X] | 95
Cl.O=C(O[C@H]1CN[C@H](C#Cc2cc3ncnc(Nc4ccc5c(cnn5Cc5ccccc5)c4)c3s2)C1)N1CCOCC1 [GSK200398A] | 100
Cl.O=S1CCN(Cc2ccc(-c3ccc4ncnc(Nc5ccc(OCc6ccccc6)c(F)c5)c4c3)o2)CC1 [GW576924A] | 100
Cl.c1ccc(Cc2nc3ccc(Nc4ncnc5ccccc45)cc3[nH]2)cc1 [GR269666A] | 100
COc1cccc(-c2c[nH]c3c(N/N=C/c4ccncc4)ncnc23)c1 [GW814408X] | 71
Cl.O=C(Nc1ccc(Oc2ccc3[nH]c(NC(=O)c4ccccc4)nc3c2)cc1)Nc1cc(C(F)(F)F)ccc1F [GW709042A] | 0
CCn1c(-c2nonc2N)nc2c(C#CC(C)(C)O)nc(OCCNC)cc21.Cl [GSK949675] | 100
CN(C)c1cc2c(Nc3ccc4c(cnn4Cc4ccccc4)c3)ncnc2cn1 [GW282974X] | 98
C[C@@H](Oc1cc(-n2cnc3ccc(OC4CCN(C)CC4)cc32)sc1C(N)=O)c1ccccc1Cl [GSK579289A] | 67
CCc1ccc(Oc2nccc(-c3c(-c4ccc(F)cc4)ncn3C3CCNCC3)n2)cc1 [SB-242719] | 100
NS(=O)(=O)c1ccc(N/N=C2\C(=O)Nc3ccc(-c4cnco4)cc32)cc1 [GW276655] | 100
COc1cc(C)c(N(C)C(=O)CN(C)C)cc1Nc1nc(Nc2cccc(F)c2C(N)=O)c2cc[nH]c2n1 [GSK2219385] | 76
COc1ccc2[nH]c3c4[nH]c5ccc(OC)cc5c4c4c(c3c2c1)C(=O)NC4=O [GW296115X] | 30
COc1cc(C=NNc2ncnc3c2cnn3-c2ccccc2)ccc1O [GW513184X] | 60
NS(=O)(=O)c1ccc(N/N=C2\C(=O)Nc3ccc(Cl)cc32)cc1 [GW280670X] | 100
COc1cc(N2CCN(C(C)C)CC2)ccc1Nc1nc(Nc2ccc(F)cc2C(=O)NC[C@@H](O)CO)c2cc[nH]c2n1 [GSK1392956A] | 46
Cc1cc(O)cc(C)c1/C=C/c1cncc(C(N)=O)c1 [GW435821X] | 100
COC(=O)Nc1nc2ccc(Oc3ccc(NC(=O)Nc4cc(C(F)(F)F)ccc4F)cc3)cc2s1.Cl [GW693917A] | 6
CC(C)COC(=O)c1ccc2c(c1)/C(=C/Nc1ccc(S(N)(=O)=O)cc1)C(=O)N2 [GW416981X] | 100
CCS(=O)(=O)c1ccc(OC)c(Nc2ncc(-c3cccc(OC)c3)o2)c1 [GW580509X] | 95
COc1cccc(-n2ncc3c(N/N=C/c4ccncc4)ncnc32)c1 [GW784752X] | 100
COc1ccc2c(-c3ccnc(Nc4cccc(OC(F)(F)F)c4)n3)cnn2n1 [GW810372X] | 87
O=C1Nc2ccc(C(=O)c3ccco3)cc2C1=Cc1cc(Cl)c(O)c(Cl)c1 [GW406108X] | 100
NS(=O)(=O)c1ccc(Nc2ncc(-c3ccccc3)o2)cc1 [GW572399X] | 100
COc1cc2ncn(-c3cc(O[C@H](C)c4ccccc4Cl)c(C(N)=O)s3)c2cc1OC [GSK237701A] | 50
Nc1ncnc2occ(-c3ccc(NC(=O)Nc4cc(C(F)(F)F)ccc4F)cc3)c12 [GW770249X] | 0
NS(=O)(=O)c1ccc(N/N=C2\C(=O)Nc3ccc(C(=O)NCCc4c[nH]cn4)cc32)cc1 [GW300660X] | 100
